Assay outcomes from PubChem.
Tg IFNy HTS – blocks Toxoplasma gondii growth in the presence of IFN-gamma; activity change, negative = inhibition, % (test concentration not listed); AID 1259416; 3.8% of 69,000 active; Toxoplasma gondii growth in IFN-gamma-treated host cells; hits give low values; in the data active = activity change below about -70%, passing the limit was not always enough;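 note: host cells are HeLa cells infected with Toxoplasma gondii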
Each line names hits and unclear results; the compound was inactive in the other large screens; ! = not active in a repeat. The entries come from a sample that favours hits as a whole.

CCN(Cc1cccc(C(=O)Nc2cnn(C)c2)c1)Cc1nc(C)no1	none
C[C@]12CC[C@@H]3c4ccc(O)cc4C[C@@H](CCCCCCCCCS(=O)CCCC(F)(F)C(F)(F)F)[C@H]3[C@@H]1CC[C@@H]2O (some centres undefined)	Tg IFNy HTS -78
CCc1cc(=O)[nH]c(NC2CCN(C(=O)N3c4ccccc4Sc4ccccc43)CC2)n1	Tg IFNy HTS -117
CC1CCN(S(=O)(=O)c2ccc3c(c2)CCC(=O)N3CC(=O)NC2CCCCCC2)CC1	none
CCOc1ccccc1NC(=O)c1nnn(Cc2nc(-c3ccc(OC(C)C)cc3)oc2C)c1C	none
O=C1CN(Cc2nc(-c3ccco3)no2)CCN1Cc1ccc2c(c1)OCO2	none
CCOC(=O)c1cccc(NC(=O)CN2C(=O)CCc3cc(Br)ccc32)c1	none
CC1N(c2cnn(C)c2)C(=O)COC12CCN(c1ncccn1)CC2 (centres undefined)	none
c1coc(CN2C[C@H](N3CCOCC3)[C@H]3OCCC[C@@H]32)c1	none
Cc1onc(-c2ccccc2)c1C(=O)Oc1ccccc1N1CCOCC1	none
CCOc1ccc(-c2nc(Cn3nnc(C(=O)Nc4cc(C)cc(C)c4)c3C)c(C)o2)cc1	none
CCCNC(=O)c1ccc(-c2nc(CN3CCc4ccccc43)c(C)o2)cc1	none
CCCC(=O)N1CCc2c([nH]c3ccccc23)C1c1ccccc1 (centres undefined)	none
CN1CCN(c2ncccc2CNC(=O)c2cccc(-c3cn[nH]c3)c2)CC1	none
Cc1ccc(-n2c(SCc3nc(-c4cccc(C)c4)oc3C)nc3c(=O)[nH]cnc32)cc1	none
CCC(=O)OCC(=O)[C@@]1(OC(=O)CC)[C@@H](C)C[C@H]2[C@@H]3CCC4=CC(=O)C=C[C@]4(C)[C@@]3(F)[C@@H](O)C[C@@]21C	none
Cc1c(C(=O)N2CC(C)CC(C)C2)oc2ccc3c(c12)C(=O)CC1(CCCCCC1)O3 (centres undefined)	Tg IFNy HTS -99
C[C@@H]1CN([C@@H](C)CO)C(=O)CCCn2nncc2CO[C@H]1CN(C)C(=O)c1ccc(N2CCN(C)CC2)cc1	Tg IFNy HTS -87.0
CSc1ccc(Cl)c(C(=O)Nc2ccc(-c3nc(Cn4cccn4)c(C)o3)cc2)c1	Tg IFNy HTS -93
CC(C)c1cc(C(C)C)c(S(=O)(=O)Nc2ccc(O)cc2)c(C(C)C)c1	Tg IFNy HTS -75
CC(C)NC(=O)N1CCC2(CC1)CC(CC(=O)NCC1CC1)c1ccccc12 (centres undefined)	none
C[C@@H]1CCCCO[C@@H](CN(C)Cc2ccncc2)[C@H](C)CN([C@@H](C)CO)C(=O)c2cc(NC(=O)Cc3ccccc3)ccc2O1	none
COCC12CCCOC1CCN(c1nnc(C)s1)C2 (centres undefined)	none
CCOCC(=O)N1CCN(Cc2csc(C)n2)c2ncccc2C1	none
CCCCCCOc1nsnc1C1=CCCN(C)C1	Tg IFNy HTS -75
Cc1ccc(-c2ccc(-c3ccn[nH]3)cc2)c(N)n1	Tg IFNy HTS -81
Cc1nnc(NC(=O)C2CC(=O)N(CCc3c[nH]c4ccc(Cl)cc34)C2)s1 (centres undefined)	none
Cc1cc(C)c2c(n1)sc1c(=O)n(N)c(C)nc12	none
O=C(Nc1cccc(Cl)c1)c1ccccn1	none
Cc1ccccc1NC(=O)c1nnn(Cc2nc(-c3ccc(OC(C)C)cc3)oc2C)c1C	none
COc1ccccc1C1c2[nH]c3ccccc3c2CCN1C(=O)Cn1nc2ccccc2n1 (centres undefined)	none
Cc1ccc(-c2nc(CSc3nc4c(=O)[nH]cnc4n3-c3ccccc3)c(C)o2)cc1	Tg IFNy HTS -104
Cc1ncc2c(c1CNC(=O)/C=C/c1ccccc1)CCN(C(=O)C1CC(=O)OC13CCCCC3)C2 (centres undefined)	none
Cc1oc(-c2ccc(C(=O)NCCc3ccccc3)cc2)nc1CN1CCc2ccccc21	Tg IFNy HTS -127
COc1ccc(C2NC(=S)NC3=C2CCc2ccccc23)cc1 (centres undefined)	none
CC1(C)[C@@H](O)CC[C@]2(C)[C@H]3C(=O)C=C4[C@@H]5C[C@@](C)(C(=O)O)CC[C@]5(C)CC[C@@]4(C)[C@]3(C)CC[C@@H]12	none
COC(CNc1cc(N2CCOCC2)nc(N)n1)c1cccs1 (centres undefined)	none
O=C(c1cccc2ccccc12)N1CCN(Cc2cccnc2)CC1	none
CN(C)C(=O)C1(CCCc2ccccn2)CCCN1 (centres undefined)	none
C=CCn1c(=S)sc2c(C(C#N)C#N)ncnc21	Tg IFNy HTS -102
CC(=O)N1CCN(c2nc(C)cc(C)n2)CC1	none
Cc1ccc(-c2nc(Cn3nnc(C(=O)NCc4ccccc4)c3C)c(C)o2)cc1	none
CN(C)S(=O)(=O)c1ccc2c(c1)cc(C(=O)NCCc1cccs1)n2Cc1ccncc1	none
C[C@H]1[C@H](OC(=O)CCC(=O)O)O[C@@H]2O[C@@]3(C)CC[C@H]4[C@H](C)CC[C@@H]1[C@@]24OO3	Tg IFNy HTS -80
COc1ccc(CC(=O)N2CCC(N(C)C)CC2C(=O)O)cc1 (centres undefined)	none
CO[C@H]1CCN(C2CCOCC2)C[C@@H]1Cc1cccc(C)c1	none
NC1CCN(c2nc(-c3ccccc3)nc3c2CCNC3)C1 (centres undefined)	none
O=C(c1ccn[nH]1)N1CCC2(CCCN2c2ncccn2)CC1	none
O=C(Nc1ccc(OCc2ccccc2F)cc1)c1ccc(-n2cnnc2)cc1	none
Cc1cccc(Nc2nc(C(=O)NCc3ccc(N(C)C)cc3)nc3ccccc23)c1	Tg IFNy HTS -78
CN(Cc1cc(-c2ccncc2)no1)Cc1ccc(Cl)cc1F	Tg IFNy HTS -90
O=C(O)c1ccc2cc(-c3ccc(O)c(C45CC6CC(CC(C6)C4)C5)c3)ccc2c1	Tg IFNy HTS -74
COCCN(Cc1cnn(C)c1)C(=O)c1cn(-c2ccccc2)nn1	none
CC(=O)CC(=O)O	none
COc1ccc(C(C)NC(=O)c2ccc(Cc3c(C)noc3C)s2)cc1F (centres undefined)	none
COc1cc2ncnc(Nc3cccc(O)c3)c2cc1OC	none
O=C(Cn1ncc2c(N3CCCCCC3)ncnc21)NCc1ccc(Br)cc1	Tg IFNy HTS -93
Cc1ccc(-c2nc(Cn3nnc(C(=O)Nc4cccc(Cl)c4)c3C)c(C)o2)cc1	none
COc1ccc(C(=O)N2CCC3(CC2)NC(=O)c2cc(Cl)ccc2N3C)c(OC)c1	none
Cc1nnc(CN2CCCC(N3CCCC3=O)C2)s1 (centres undefined)	none
COc1c(Cl)cc(Cl)cc1CNCC1CCNCC1	none
CC12CN3CC(C)(CN(C1)C3(C)CCC(=O)O)C2=O (centres undefined)	none
CCOC(=O)N1CCC2(CC1)OC(=O)C(C)=C2C(=O)NCCc1ccccc1	none
CCOc1ccccc1-c1nc(CN(c2cccc(OC)c2)S(=O)(=O)c2ccc(C)cc2)c(C)o1	none
CCOc1ccc(-c2nc(CN3CCN(C(=O)Nc4ccccc4C(=O)OC)CC3)c(C)o2)cc1	none
CCN1C[C@H]2CN(Cc3ccc4c(c3)OCO4)CCC[C@@]2(C(=O)O)C1	none
O=C(O)c1ccc(-c2ccc3cc(O)c(C45CC6CC(CC(C6)C4)C5)cc3c2)cc1	none
O=C(Nc1ccc(N2CCCCC2)cc1)c1ccccc1Cl	none
COc1ccc(NC(=O)c2nnn(Cc3nc(-c4ccc(C)cc4)oc3C)c2C)cc1	Tg IFNy HTS -95.0
Cc1ccc(-c2nc(Cn3nnc(-c4nc(-c5ccc(OCC(C)C)cc5)no4)c3C)c(C)o2)cc1	none
NC(=O)C1(C(=O)N(C/C=C/c2ccccc2)CCO)CC1	none
CN(C)Cc1n[nH]c2c1CCN(C(=O)CC1CC1)C2	none
CCCSCCCNC(=O)c1nc(Nc2ccc(C)cc2)c2ccccc2n1	none
COc1cc(-c2coc3cc(OCc4ccccc4)c(OC)c(O)c3c2=O)cc(O)c1OC	Tg IFNy HTS -86
Cc1nc2ccccc2nc1SCC(=O)Nc1ccccc1OC(C)C	Tg IFNy HTS -88
CS(=O)(=O)NCc1cnc2n1CCN(c1ncccn1)CC2	none
CCOC(=O)N1CCC(NCCCC2CCOC2)CC1 (centres undefined)	none
CSc1nc(-c2ccco2)nn1C(=O)c1ccc(F)cc1	none
O=C(CCc1ccccc1)Nc1ccc(Cl)cn1	none
